Records with an inconclusive call do not appear. Activity calls are given as the source filed them. Rule for the calls, unless noted: active = hit-call score of the fitted dose curve at least 0.9, where 1 is the maximum; inconclusive = response in the unintended direction; inactive = score below 0.9.
Assays:
[1] = biological target: Cellular tumor antigen p53 (Homo sapiens) (UniProt P04637); test: TOX21_p53_BLA_p2_ratio: Tox21 HCT-116 p53 Agonism Beta-lactamase Assay, Ratio, Phase 2 (AID 2283592)
Summary of the method: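 HCT116 cells carrying a p53-responsive beta-lactamase reporter were plated, incubated 5 h at 37C, then dosed with compounds in DMSO (217-fold dilution) for 16 h. CCF4-AM substrate was added for 2 h at room temperature; the 460/530 nm emission ratio gave gain-of-signal activity relative to DMSO.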

[2] = TOX21_p53_BLA_p3_viability: Viability Assessment in the Tox21 HCT-116 p53 Agonism Beta-lactamase Assay, Phase 3 (AID 2283593);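 note: cells exposed to compound for 16 h before reading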
Summary of the method: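 Cellular ATP was quantified by CellTiter-Glo luminescence, read after 30 min at room temperature. Beforehand, HCT116 cells (4000/well) received compound 5 h post-seeding, 217-fold diluted from DMSO, then incubated 16 h at 37C.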

[3] = biological target: Cellular tumor antigen p53 (Homo sapiens) (UniProt P04637); test: TOX21_p53_BLA_p3_ratio: Tox21 HCT-116 p53 Agonism Beta-lactamase Assay, Ratio, Phase 3 (AID 2283596)
Summary of the method: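 HCT116 p53-bla cells (4000/well) given compound in DMSO (217-fold dilution) after 5 h, incubated 16 h at 37C. CCF4-AM substrate 2 h at room temperature; 460/530 nm emission ratio, gain fitted against DMSO.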

[4] = TOX21_p53_BLA_p5_viability: Viability Assessment in the Tox21 HCT-116 p53 Agonism Beta-lactamase Assay, Phase 5 (AID 2283600)
Summary of the method: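 Cells were plated at 4000/well, rested 5 h at 37C, then given compounds in DMSO (217-fold dilution) for 16 h at 37C, 5% CO2. Following the CCF4-AM beta-lactamase read, CellTiter-Glo was added and luminescence was read after 30 min at room temperature.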

[5] = TOX21_p53_BLA_p4_viability: Viability Assessment in the Tox21 HCT-116 p53 Agonism Beta-lactamase Assay, Phase 4 (AID 2283597);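 note: hits lower the luminescence signal meaning cytotoxicity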
Summary of the method: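 HCT116 p53-bla cells (4000/well) rested 5 h at 37C, then received compounds in DMSO (217-fold dilution) for 16 h at 37C, 5% CO2. CellTiter-Glo was added after the CCF4-AM read, and luminescence was read after 30 min at room temperature.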

[6] = biological target: Cellular tumor antigen p53 (Homo sapiens) (UniProt P04637); test: TOX21_p53_BLA_p5_ratio: Tox21 HCT-116 p53 Agonism Beta-lactamase Assay, Ratio, Phase 5 (AID 2283599)
Summary of the method: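 Beta-lactamase reporter ratio (blue 460 nm over green 530 nm, 405 nm excitation) after 2 h CCF4-AM loading, in HCT-116 cells exposed 16 h at 37 C to compounds pinned at 217-fold dilution. Increases relative to DMSO baseline scored.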

[7] = biological target: Cellular tumor antigen p53 (Homo sapiens) (UniProt P04637); test: TOX21_p53_BLA_p4_ratio: Tox21 HCT-116 p53 Agonism Beta-lactamase Assay, Ratio, Phase 4 (AID 2283601)
Summary of the method: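 Signal is the blue/green (460nm/530nm) ratio of cleaved versus uncleaved CCF4-AM substrate, read after 2 h substrate loading. Cells were HCT116 carrying the p53-responsive beta-lactamase reporter, dosed 16 h at 37C, 5% CO2; CellTiter-Glo measured in parallel.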

[8] = STM_H9_OrnCyssISnorm_ratio: Stemina devTOX quickPredict H9 human embryonic stem cell (hESC)-based Assay for Ornithine (ORN):Cystine (CYSS) Ratio (AID 2283714)
Summary of the method: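 Steps: H9 hESCs in pluripotent state dosed 72h, medium plus compound renewed every 24h; conditioned medium from the final 24h deproteinized in 40% acetonitrile; ORN and CYSS quantified by UPLC-HRMS with C13 spike-ins; ratio relative to vehicle.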

[9] = ACEA_AR_agonist_AUC_viability: ACEA Biosciences xCELLigence Real-Time Cell Analysis on Androgen Receptor Agonism for Viability (AID 2283775);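 for AC50: viability read 80 hours after compound addition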
Summary of the method: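 Read-out is area under the impedance curve at 80 h post-dose in 22Rv1 cells, with DMSO as baseline and signal loss taken as reduced viability. Compounds ran in duplicate from 100 uM final.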

[10] = ACEA_AR_antagonist_AUC_viability: ACEA Biosciences xCELLigence Real-Time Cell Analysis on Androgen Receptor Antagonism for Viability (AID 2283776);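 note: 22Rv1 human prostate cancer cells growing on impedance electrode plates; area under impedance growth curve at 80 h after dosing as viability; hits lower the growth signal relative to DMSO meaning cytotoxicity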
Summary of the method: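 Viability endpoint from label-free cell-index monitoring: 22Rv1 cultures treated with an eight-point 1:4 dilution series starting at 100 uM final, AUC at 80 h fitted against DMSO.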

[11] = CEETOX_H295R_MTT_cell_viability: Viability Assessment in the CeeTox HT-H295R MTT Assay (AID 2283718; active = hit-call score of the fitted dose curve at least 0.9, where 1 is the maximum; inactive = score below 0.9)
Summary of the method: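 MTT reduction (0.5 mg/ml, 4 h at 37 C; absorbance at 570 and 650 nm) gave viability as background-corrected percent change versus controls. H295R cells had 48 h forskolin (10 uM) prestimulation, then 48 h chemical exposure at 0.1% DMSO.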

Measured: AC50

Sequence of Cellular tumor antigen p53 (Homo sapiens) (P04637 whole entry, looked up): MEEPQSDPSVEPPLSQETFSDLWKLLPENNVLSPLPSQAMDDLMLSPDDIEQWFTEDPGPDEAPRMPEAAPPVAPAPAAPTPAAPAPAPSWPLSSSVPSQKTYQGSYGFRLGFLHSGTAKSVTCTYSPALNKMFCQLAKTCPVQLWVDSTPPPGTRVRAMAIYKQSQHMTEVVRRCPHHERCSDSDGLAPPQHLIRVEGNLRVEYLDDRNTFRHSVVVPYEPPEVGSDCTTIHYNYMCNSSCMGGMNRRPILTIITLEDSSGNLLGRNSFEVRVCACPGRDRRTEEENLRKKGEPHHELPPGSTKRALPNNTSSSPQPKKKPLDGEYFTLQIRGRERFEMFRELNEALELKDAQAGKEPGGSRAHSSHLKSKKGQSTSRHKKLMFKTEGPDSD

ON(Cc1ccccc1)Cc1ccccc1
inactive: [1] | [2] | [3] | [4]

CN(C)c1ccc(N=Nc2ccccc2C(=O)O)cc1
inactive: [1] | [6] | [7]
active: [2] 75 µM | [5] 68 µM | [8] 37.5 µM | [9] 6.64 µM

CCC(CC)C(=O)O
inactive: [1] | [2] | [4]

CCO[Si](CCCN=C=O)(OCC)OCC
inactive: [1] | [3]

COc1cc(C)ccc1C(C)C
inactive: [1] | [2] | [3] | [6] | [4] | [7]

Cc1cc(C)c(C)c(O)c1
inactive: [1] | [2] | [5] | [6] | [7]

CCCCCCCCO[C@@H]1O[C@H](CO)[C@@H](O)[C@H](O)[C@H]1O
not listed: [4] | [5] | [8] | [11]
inactive: all other assays above

Cc1ccccc1C
inactive: [1] | [2] | [6] | [7]

O=Cc1ccc(CO)o1
inactive: [1] | [3] | [5] | [6] | [4] | [7]

Cc1ccc(C(C)c2ccc(C)c(C)c2)cc1C
not listed: [2] | [4] | [5] | [8]
inactive: all other assays above

C=CC(=O)OCCC(=O)O
inactive: [1] | [3] | [7]

Cc1cc(C)c(C(=O)O)c(C)c1
inactive: [1] | [3] | [6] | [7] | [9] | [10]

CCCCCCCCCCOC(C)=O
inactive: [1] | [3] | [7]

N#[N+]c1ccc2c(S(=O)(=O)[O-])cccc2c1O
inactive: [1] | [3] | [5] | [6] | [4] | [7]

O=C1CCCN1CCO
inactive: [1] | [3] | [5] | [6] | [4] | [7]

Cc1ccc([N+](=O)[O-])cc1S(=O)(=O)O
inactive: [1] | [3] | [4] | [7]

CC(C)CCCCCOC(=O)CCS
inactive: [1] | [3] | [6]

CC1(C)S[C@@H]2[C@H](NC(=O)COc3ccccc3)C(=O)N2[C@H]1C(=O)O
inactive: [1] | [3] | [5] | [6] | [7]

CC(=O)OCC(C)OC(C)=O (configuration not stated)
inactive: [1] | [3] | [6] | [7]

O=C1CCCC1
inactive: [1] | [3] | [5] | [6] | [4] | [7]
